Measurements taken from PubChem BioAssay (NCI).
Compounds without any hit were thinned out: in the full panel of roughly 83,000, 20% have a hit.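 Note: values are percent growth. 100 is the growth of untreated cells, values between 100 and 0 indicate rising inhibition; between -100 and 0 indicates cell death.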 Unmarked numbers belong to inactive results. Active and inactive are the calls of the source. The calls were made as follows: active = growth percent below 10; inactive = the rest.

system: NCI-H322M lung; test: NCI-60 one-dose screen, 48 h (100 = growth as untreated, 0 = no growth, -100 = all killed); settings: 10 µM unless noted

Compound	growth
O=C(O)C1CN(c2cccc(Cl)c2)N(c2cccc(Cl)c2)C1=O (stereo not given)	83.9%
COc1ccc2c(c1)c(-c1ccc(-c3cn(C)c4ccc(OC)cc34)[nH]1)cn2C	71%
CCN1CCN(CC(=O)Nc2nc3ccc(NCc4ccc(Br)cc4)cc3s2)CC1	84.9%
CC(C)c1ccc(-n2c(=S)[nH]c3sc4c(c3c2=O)CCC(=O)C4)cc1	78%
Cc1nc2sc(C(=O)Nc3cccc(Cl)c3)c(N)c2cc1C(O)c1ccccc1 (stereo not given)	60.2%
Cc1cscc(C)c1=S	87%
COc1ccc(C2=NN(C(=O)c3cc(OC)c(OC)c(OC)c3)C(c3ccc(N(C)C)cc3)C2)cc1 (stereo not given)	48.3%
CN(C)c1ccc(/C=C2/C=C(c3ccccc3)OC2=O)cc1	96.9%
CN1CCN(c2ccc3c(c2)nc(NNC(=O)c2cnccn2)c2cccn23)CC1	21.5%
CN(CCC#N)c1ccc(/C=C2\NC(=O)NC2=O)cc1	103%
COc1ccc(C(c2cc(OC)c(OC)c(OC)c2)N2CCCC2)cc1 (stereo not given)	87.5%
O=C(/C=C/c1ccc(Br)cc1)c1ccc(-n2cc(CN3CCN(c4cc5c(cc4F)c(=O)c(C(=O)O)cn5C4CC4)CC3)nn2)cc1	87.1%
CCOC(=O)n1cc(-c2nonc2-c2cn(C)c3ccccc23)c2ccccc21	44%
CCOC(=O)c1n[nH]n2c1nc(=O)c1cnn(C)c12	99.4%
C#CC#CC#CC#CC#CC#CC#CC#CCC1OCC(COC(=O)O[C@@H](C(=O)O[C@H]2C[C@@]3(O)[C@@H](OC(=O)c4ccccc4)[C@@H]4[C@]5(OC(C)=O)CO[C@@H]5C[C@H](O)[C@@]4(C)C(=O)[C@H](OC(C)=O)C(=C2C)C3(C)C)[C@@H](NC(=O)c2ccccc2)c2ccccc2)O1 (stereo not given in full)	29.1%
CCn1cc(C(=O)N/N=C/c2ccc(Br)cc2)c(=O)c2cc(F)c(N3CCNC(C)C3)c(F)c21 (stereo not given)	85.8%
CCSC1=CC(=O)c2ccccc2C1=O	94.6%
N#Cc1c(NC(=O)c2cccs2)[n+]([O-])c2ccc(Cl)cc2[n+]1[O-]	108%
O=C(c1ccc(Cl)cc1Cl)N1c2ccccc2Sc2ccccc21	85.2%
CN(C)c1ccc(/C=C/C(=O)c2ccc(Nc3nc(Nc4ccc(F)cc4)nc(Nc4ccc(Cl)cc4)n3)cc2)cc1	95.7%

Compound	growth
CCN1C(=O)N(CC)C2C1NN=c1s/c(=C3\C(=O)N(CCc4ccccc4)c4ccccc43)c(=O)n12 (stereo not given)	36.1%
Cn1c(/C=C/[N+](=O)[O-])cc2ccccc21	105%
CCN(CCO)CC(C)Nc1ccc([N+](=O)[O-])c2sc3ccccc3c(=O)c12 (stereo not given)	15.6%
CCOC(=O)C1CCN(c2ccc(N3C[C@@H](CNCc4ccc(C(=N)N)cc4)OC3=O)cc2)CC1	103%
CC1=NN(c2ccc(Cl)cc2)CC1(C)N=O (stereo not given)	99.9%
CCN1C(=O)N(CC)C2C1NN=c1s/c(=C\c3ccccc3Br)c(=O)n12 (stereo not given)	37.5%
Cc1cc(N2CCN(C)CC2)nc(NCc2cc(Nc3ccnc4cc(Cl)ccc34)ccc2F)n1	8.43% (active)
c1ccc2cc(Cn3c[n+](Cc4ccc5ccccc5c4)c4ccccc43)ccc2c1	34.6%
Cc1ccc2[nH]c(-c3ccc(S(C)(=O)=O)cc3)c(/C=N/N=C(N)N)c2c1	79%
COc1ccc(-c2cc(C(=O)N3N=C(c4ccc(N)cc4)CC3c3ccccc3)c3ccccc3n2)cc1 (stereo not given)	47.1%
COc1cccc(/C=C/C(=O)c2cc3c(N)c(C(=O)Nc4cccc(Cl)c4C)sc3nc2C)c1	7.75% (active)
O=C(CBr)CN1C(=O)c2ccccc2C1=O	101%
C=C(CN1CC=CCC1)[C@@H]1CC[C@]2(CO)CC[C@]3(C)[C@H](CC[C@@H]4[C@@]5(C)CC[C@H](O)C(C)(C)[C@@H]5CC[C@]43C)[C@@H]12	110%
N=C(N)c1ccc(-c2ccc(-c3ccc(Cl)cc3)o2)o1	26.2%
CC(O)c1ncc(/C=C2\SC(=S)N(Cc3ccccc3)C2=O)s1 (stereo not given)	100%
O=C(/C=C\c1ccco1)/C=C/c1ccco1	117%
CCCCNC1=C(OCC)C(=O)c2ccccc2C1=O	103%
C#CC#CC#CC#CC#CC#CC#CC#CC[C@H]1OC[C@H](COC(=O)O[C@@H](C(=O)O[C@H]2C[C@@]3(O)[C@@H](OC(=O)c4ccccc4)[C@@H]4[C@]5(OC(C)=O)CO[C@@H]5C[C@H](O)[C@@]4(C)C(=O)[C@H](OC(C)=O)C(=C2C)C3(C)C)[C@@H](NC(=O)c2ccccc2)c2ccccc2)O1	53.6%
CCn1c2ccc(O)cc2c2c(C)c3c[n+](C(C)C)ccc3c(C)c21	41.8%
C=CCOC(=O)C1=C(C)NC(=O)NC1c1c(Cl)n(C)c2ccccc12 (stereo not given)	96.9%
